Compound activity: PubChem, National Center for Advancing Translational Sciences (NCATS)
An excerpt weighted towards active compounds, which were near 21% of everything screened.
Gal4-VP16 FLuc: counter-screen for ROR gamma inhibitors: Gal4-VP16 reporter; Potency, µM (top dose mostly 53.6 µM), for inactives: top-dose activity, negative = inhibition, most hits filed as inhibitors; AID 2546; Drosophila S2 Gal4-VP16 UAS-luciferase, luminescence, 20 h; 310,000 tested, 3.5% active;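 further: Gal4-VP16 expression switched on by copper sulfate through the metallothionein promoter; potency means the concentration at half of the fitted maximal effect; nearly all actives have a fitted effect of over 50% in size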
TDP1 cell noCPT: qHTS for Inhibitors of human tyrosyl-DNA phosphodiesterase 1 (TDP1): qHTS in cells in absence of CPT. DT40 Tdp1-/- hTDP1 cells, no CPT, ATP luminescence, 48 h. Potency, µM (titrated, usually from 46.2 µM), for the others: at the top dose activity change, negative = growth inhibition, actives largely listed as inhibitors. AID 686978, 2013. 420,000 tested, 15% active; further: potency means the concentration at half of the fitted maximal effect; nearly all actives have a fitted effect of over 55% in size
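Chicken DT40 Tdp1-/- cells complemented with human TDP1, screened without camptothecin (DMSO vehicle only), 400 cells/well. Compounds pin-transferred, cells incubated at 37 °C for at least 48 hr. Growth read as ATP-dependent luminescence (CellTiter-Glo, 30 min at RT).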
ELG1 repair inh: inhibitors of ELG1-dependent DNA repair in HEK293T cells; Potency, µM (top dose mostly 46.1 µM), inactives show at the top dose activity change, negative = inhibition, actives largely listed as inhibitors; 330,000 tested, 2.3% active; HEK293T ELG1-luciferase reporter, luminescence, 16 h; DNA damage induced by 5-fluorouridine; further: potency means the concentration at half of the fitted maximal effect; nearly all actives have a fitted effect of over 55% in size
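Quantitative HTS, concentration-response format. 2,000 cells/well co-treated with 5-fluorouridine and compound, 16 hr in 5% CO2 at 37 °C; ONE-Glo luminescence read after 30 min.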
RORg inh: inhibitors of mouse ROR gamma transcriptional activity; P51450; Drosophila S2 Gal4-RORgamma UAS-luciferase reporter, 20 h; Potency, µM (titrated, usually from 53.6 µM), without a hit: top-dose activity change, negative = inhibition, hits mostly inhibitors; 310,000 tested, 5.4% active; AID 2551; further: potency means the concentration at half of the fitted maximal effect; nearly all actives have a fitted effect of over 60% in size
Target sequence (P51450 whole entry, looked up, the tested form may be a part): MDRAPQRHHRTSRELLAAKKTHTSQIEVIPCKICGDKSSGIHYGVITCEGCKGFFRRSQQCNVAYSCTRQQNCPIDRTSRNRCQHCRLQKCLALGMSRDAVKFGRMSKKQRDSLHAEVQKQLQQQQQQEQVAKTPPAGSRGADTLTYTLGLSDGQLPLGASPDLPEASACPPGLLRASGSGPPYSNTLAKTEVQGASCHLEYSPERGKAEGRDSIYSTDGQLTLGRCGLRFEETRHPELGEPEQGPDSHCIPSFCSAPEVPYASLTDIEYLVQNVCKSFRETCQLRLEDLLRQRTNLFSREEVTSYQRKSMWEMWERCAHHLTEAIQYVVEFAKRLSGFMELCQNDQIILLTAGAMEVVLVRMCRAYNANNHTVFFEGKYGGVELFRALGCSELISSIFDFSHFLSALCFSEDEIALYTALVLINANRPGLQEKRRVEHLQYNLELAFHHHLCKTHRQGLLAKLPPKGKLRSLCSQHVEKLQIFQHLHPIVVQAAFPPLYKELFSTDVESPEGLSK
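Stable Schneider cell line, Gal4 DNA-binding domain fused to ROR gamma, UAS-luciferase. Cmpd 1 hr RT → CuSO4 700 uM final → 20 hr RT → luciferase reagent 10 min → luminescence.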
IL1B secr inh: inhibitors of inflammasome signaling (IL-1 beta secretion) | THP-1 LPS/ATP IL-1B secretion, AlphaLISA, 16 h; stronger effect = lower value | activity change, % at 57.5 µM | 360,000 tested, 4.7% active; in the data active means activity change below about -50%; inconclusive means mostly about -30% to -49%
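Secreted IL-1B measured by AlphaLISA bead assay after 16 h compound exposure of THP-1 cells; compounds (final up to 57.5 uM) added 1 h before LPS (250 ng/mL) and ATP (1.25 mM) stimulation; lower signal means less secretion.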
TDP1 cell CPT: DT40-hTDP1 cell growth loss with CPT. 420,000 tested, 12% active. chicken DT40 Tdp1-/-;hTDP1 cells + 20 nM CPT, ATP luminescence, 48 h. Potency, µM (top dose mostly 46.2 µM), inactives show top-dose activity change, negative = growth inhibition, most hits filed as inhibitors; further: potency means the concentration at half of the fitted maximal effect; nearly all actives have a fitted effect of over 55% in size
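Chicken DT40 Tdp1-/- cells complemented with human TDP1, 400 cells/well, exposed to compounds plus 20 nM camptothecin for at least 48 h at 37 C; viability read as ATP content by CellTiter-Glo luminescence.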
Numbers without * were called inactive; u = inconclusive; x = no result given; [ ] = remark or other dose. Unless noted, the call rests on the fitted dose curve; in most records, active means well fitted curve in the direction sought with a large enough effect; inconclusive means small, poorly fitted or top-dose-only effect, or another doubt; inactive means no such curve, though single readings can be large; an effect the other way counts as inactive or inconclusive. On the % scale 0 is the no-effect control and ±100 the full control effect.

SMILES | Gal4-VP16 FLuc | TDP1 cell noCPT | ELG1 repair inh | RORg inh | IL1B secr inh | TDP1 cell CPT
O=C(CS(=O)c1ccc(C(F)(F)F)cc1[N+](=O)[O-])Oc1ccccc1 (stereo unspecified) | -0.2% | 4.61µM* | u | -14.7% | -114.1* | 5.8µM*
CCOC(=O)c1c(-c2ccc3ccccc3c2)csc1NC(=O)CCCC(=O)O | x | u | 20.3% | x | 15.7 | -17.1%
CC1CCN(Cc2c(C(=O)N/N=C/c3ccc(C(C)(C)C)cc3)nnn2-c2nonc2N)CC1 | -26.5% | 13µM* | u | 5.2% | 42.8 | 13µM*
CCCC(O)(CCC)C(=O)NN(C(=O)CCl)c1ccccc1 | -19.7% | 10.3µM* | -25.4% | u | u | 11.6µM*
CCCCCCCCCCCCCCCC[n+]1cccc(C(=O)N(CC)CC)c1 | -18.5% | 2.59µM* | -5.6% | -18.5% | -63.1* | 2.91µM*
Cc1ccsc1C(=O)N(Cc1nnc(-c2ccccc2Cl)o1)C1CC1 | x | u | 24.3% | x | -4.4 | u
CCOCCCNc1ccc(N2C(=O)CCCC2=O)cc1[N+](=O)[O-] | -11.1% | -3.0% | -20.7% | 18.1% | -0.8 | -0.6%
CC(C)CC(N)c1csc(Nc2ccc(C(=O)NCCCO)cn2)n1 (stereo unspecified) | x | u | x | x | -12.6 | u
COc1ccc(Cl)cc1NC(=O)CSc1nc(-c2ccco2)cc(C(F)(F)F)n1 | x | 16.4µM* | x | x | x | 18.4µM*
O=[N+]([O-])c1ccc2c([N+](=O)[O-])ccc3c2c1CC3 | x | 18.4µM* | x | x | u | 18.4µM*
CC(Sc1nc2ccccc2s1)C(=O)Nc1ccc2c(c1)OCO2 (stereo unspecified) | -6.9% | -24.9% | 0.9% | -6.2% | 27.8 | 11.1%
CCC(C)c1ccc(O)c(NC(=O)c2cccnc2)c1 (stereo unspecified) | 1.0% | u | 4.3% | 0.0% | 19.9 | u
Cc1cc(C)cc(C(=O)Nc2ccc(NC(=O)c3cccs3)cc2)c1 | u | u | u | u | 4.0 | u
O=C(COC(=O)c1ccccc1Cl)NC1CCCCCC1 | x | -5.8% | u | x | 32.7 | 0.6%
COc1ccc(Nc2nc(C)nc3c2oc2ccccc23)c(OC)c1 | u | -21.9% | u | -44.2% | 50.8 | -15.4%
Cc1cc(/C=C(\C#N)C(=O)Nc2ccc(F)cc2)c(C)n1-c1ccc(N2CCOCC2)c([N+](=O)[O-])c1 | 1.9% | 11.6µM* | u | 0.4% | -12.8 | 8.2µM*
CCN(CC)CCNc1ccc(CO)c2oc3ccccc3c(=O)c12 | x | 8.2µM* | x | x | -55.2* | 8.2µM*
CC(C)C(=O)NC(c1ccc(Cl)cc1Cl)c1ccc2cccnc2c1O (stereo unspecified) | 3.16µM* | 5.17µM* | -27.3% | 4.47µM* | 73.6 | 6.51µM*
CCc1ccc(N2C=C(C(=O)OC)C(c3ccc(OC)cc3)C(C#N)=C2N)cc1 (stereo unspecified) | x | -82.1% | x | x | -24.9 | u
COc1ccc(S(=O)(=O)N2Cc3ccccc3CC2C(=O)Nc2cccc(C)c2)cc1OC (stereo unspecified) | x | 9.2µM* | x | x | x | u
CC(=O)N1CCc2c(sc(NC(=O)c3ccc(S(=O)(=O)N(C)C)cc3)c2C#N)C1 | x | 1.4% | x | x | 35.7 | 22.5%
COc1ccc(-c2cc(C(=O)Oc3ccc(C#N)cc3)no2)cc1 | x | -20.0% | x | x | x | 4.2%
O=C(NCc1ccco1)c1ccc2c(c1)N(Cc1ccccc1F)C(=O)c1ccccc1S2=O (stereo unspecified) | x | u | x | x | x | -19.1%
CSc1ccc(S(=O)(=O)NCCOc2ccccc2C)cc1 | u | u | u | -15.4% | -0.7 | 25.9µM*
Cc1cc(NC(=O)c2ccc3c(c2)C(=O)N(c2cccc(C)c2C)C3=O)no1 | 17.8µM* | -1.9% | 0.5% | u | 9.5 | -8.8%
SMILES | Gal4-VP16 FLuc | TDP1 cell noCPT | ELG1 repair inh | RORg inh | IL1B secr inh | TDP1 cell CPT
COc1ccccc1N1CCN(CC(=O)Nc2ccc(Cl)c(C(F)(F)F)c2)CC1 | u | u | u | u | -10.4 | 20.6µM*
CC(C)(C)CC(=O)Nc1ccc(S(=O)(=O)NC2=NCCCCC2)cc1 | x | -0.8% | -6.8% | x | 26.6 | 9.3%
Cc1ccc(C(=O)C2CCN(CC(=O)NC3CCCC3)CC2)cc1 | 7.6% | -27.9% | -13.0% | -4.8% | -1.3 | 7.1%
CCOCCCNC(=O)C1CCN(C(=O)c2cc3sccc3n2C)CC1 | x | -17.5% | x | x | x | 11.3%
C=CC[C@@H]1C=C[C@@H](O/N=C(/C)CCC(=O)OC[C@@H]2O[C@H](c3ccccc3)C=C[C@@H]2Oc2ccc(OC)cc2)[C@@H](CO)O1 | 16.4%[10 µM] | x | x | 13.7%[10 µM] | x | x
C/C(=C\c1ccc(Br)cc1)C(=O)c1c(C)cc(C)[nH]c1=O | 0.0% | u | 14.6µM* | u | u | u
S=C(Nc1ccccc1Cl)N1CCCC(c2ccccc2)=N1 | 1.2% | 29.1µM* | 0.4% | -20.0% | x | u
CN(CCC#N)c1ccc(/C=C(\C#N)c2ccccn2)cc1 | 10µM* | u | u | 10µM* | -63.6* | u
CC12CCC(/C(=C/NNc3ccc([N+](=O)[O-])cc3[N+](=O)[O-])C1=O)C2(C)C (stereo unspecified) | x | 18.4µM* | x | x | -6.5 | 18.4µM*
Cc1ccc(OCc2cc(C(=O)N3CCCCCCC3)no2)cc1C | u | 5.2% | u | u | -14.7 | -17.9%
COc1cc(NC(=O)c2ccccn2)cc(OC)c1OC | -10.7% | u | u | -5.4% | 2.9 | 16.4µM*
N=c1c(C(=O)NC2CCCCC2)cc2c(=O)n3ccccc3nc2n1CC1CCCO1 (stereo unspecified) | 4.1% | u | -7.3% | 13.8% | 24.8 | 4.5%
O=C(CCCOc1ccc(Cl)cc1Cl)Nc1ncccn1 | 21.2% | 4.3% | 0.0% | 41.6% | -6.5 | 1.3%
CCN(CC)c1nn2c(=O)c(C(=O)NCc3cccc(C)c3)cnc2s1 | x | 16.4µM* | x | x | x | u
CCCc1nc2scc(-c3ccccc3)c2c(=O)n1N | 3.0% | u | 11.6% | 45.0% | 1.4 | -29.0%
CCNS(=O)(=O)c1ccc(NC(=O)CC(C)c2ccccc2)cc1 (stereo unspecified) | 0.4% | -17.7% | -4.9% | 27.0% | 8.7 | -3.4%
Cc1ccccc1S(=O)(=O)Cc1ccc(C(=O)NCCN(Cc2ccccc2)C(C)C)o1 | -19.1% | 16.4µM* | -3.0% | -6.2% | -4.8 | u
Cc1sc2nc(CSCC(=O)N(CCC#N)c3ccccc3)[nH]c(=O)c2c1C | 2.3% | u | u | 27.9% | 29.3 | 18.4µM*
O=C(Nc1cccc(O)c1)c1cc(-c2ccc3c(c2)OCO3)on1 | 1.41µM* | u | u | 3.98µM* | -8.0 | -15.0%
COc1ccc(C(=O)NCCSc2ccccc2)cc1 | u | -19.4% | u | 11.2µM* | -13.9 | -13.4%
